The values that follow come from PubChem BioAssay (NCI).

The structures appear in SMILES notation. About 83,000 compounds went through this panel and 20% of them were active in at least one assay; those are over-represented in the sample as a whole.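 Negative percent growth values reflect cell death: -40 means 40% of the cells present at the start died, and -100 means all died.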 A number with no mark means an inactive call. Calls of active or inactive are those of the source. How the source made its calls: active means growth percent below 10; inactive means the rest.

Common to all, as to assay: NCI-60 one-dose screen, 48 h (100 = growth as untreated, 0 = no growth, -100 = all killed)
One assay deals with HT29 colon. As to conditions: 10 µM unless noted.
The next assay relates to SNB-19 CNS. As to conditions: 10 µM unless noted.
Another assay deals with U251 CNS. As to conditions: 10 µM unless noted.
A further assay has as its system PC-3 prostate. As to conditions: 10 µM unless noted.
A further assay relates to UACC-62 melanoma. Conditions: 10 µM unless noted.
For a further assay, the system named is LOX IMVI melanoma. Conditions: 10 µM unless noted.
The subject of a further assay is SK-MEL-28 melanoma. As to conditions: 10 µM.
The test system of the next assay is SK-MEL-2 melanoma. Conditions: 10 µM unless noted.
A further assay has as its system EKVX NSCLC. Conditions: 10 µM unless noted.
The next assay deals with SN12C renal. Conditions: 10 µM unless noted.
A further assay relates to UO-31 renal. As to conditions: 10 µM unless noted.
In a further assay the test system is TK-10 renal. Conditions: 10 µM unless noted.
The next assay concerns ACHN renal. Conditions: 10 µM unless noted.
Another assay relates to CAKI-1 renal. As to conditions: 10 µM unless noted.
A further assay has as its system CCRF-CEM leukemia. As to conditions: 10 µM unless noted.
Another assay relates to MOLT-4 leukemia. As to conditions: 10 µM unless noted.
The subject of the next assay is SR leukemia. As to conditions: 10 µM unless noted.
The subject of another assay is SK-MEL-5 melanoma. Conditions: 10 µM unless noted.
For a further assay, the system named is A498 renal. Conditions: 10 µM unless noted.
The subject of another assay is SNB-75 CNS. As to conditions: 10 µM unless noted.

With `O=C(CN1C=NC2C(N3CCOCC3)=NC=NC21)c1cccc2ccccc12` (configuration not stated), the growth was 111% in the assay with HT29 colon; 96.7% with SNB-19 CNS; 101% with U251 CNS; 85.2% in the assay with PC-3 prostate; 85.5% in the assay with UACC-62 melanoma; 91.9% with LOX IMVI melanoma. Further, the growth was 109% in the assay with SK-MEL-28 melanoma; 99% in the assay with SK-MEL-2 melanoma; 86.5% with EKVX NSCLC; 95.5% in the assay with SN12C renal; 71.6% in the assay with UO-31 renal; 130% in the assay on TK-10 renal. Also, the growth in the assay on ACHN renal was 97.8%; with CAKI-1 renal, 73.1%; in the assay with CCRF-CEM leukemia it was 104%; with MOLT-4 leukemia, 93.3%; in the assay on SR leukemia, 85.1%.

For `Clc1ccc(Nc2nnc(-c3ccc4c(c3)OCO4)o2)cc1`, the growth was 95% in the assay with HT29 colon; 102% with U251 CNS; 107% with PC-3 prostate; 104% in the assay on SK-MEL-5 melanoma; 88.9% with UACC-62 melanoma; 89.9% with LOX IMVI melanoma. Besides, the growth was 114% in the assay on SK-MEL-28 melanoma; 102% with SK-MEL-2 melanoma; 96.6% in the assay with SN12C renal; 86.9% with UO-31 renal; 94.6% in the assay with TK-10 renal; 102% with ACHN renal. The growth was 98.4% with CAKI-1 renal; 97.5% in the assay with A498 renal; 100% in the assay on CCRF-CEM leukemia; 82.7% in the assay on MOLT-4 leukemia; 83.4% in the assay with SR leukemia.

Take `O=c1oc2ccc(Cl)cc2c(=O)n1-c1ccc(I)cc1F`: the growth is -28.4% (active) in the assay with SNB-75 CNS; 18.6% in the assay on SNB-19 CNS; -1.68% (active) with U251 CNS; 1.89% (active) with PC-3 prostate; -81.5% (active) in the assay on SK-MEL-5 melanoma; -28.8% (active) with UACC-62 melanoma. Besides, the growth with LOX IMVI melanoma is 0.538% (active); with SK-MEL-28 melanoma, 0.51% (active); in the assay with SK-MEL-2 melanoma it was -24.3% (active); with EKVX NSCLC it was 11.4%; in the assay with SN12C renal, -1.14% (active); with UO-31 renal it was 7.35% (active). In addition, the growth was 11% in the assay on TK-10 renal; 4.07% (active) with ACHN renal; -16.3% (active) in the assay with CAKI-1 renal; -75.5% (active) in the assay on A498 renal; 7.15% (active) in the assay with CCRF-CEM leukemia; -28.6% (active) with MOLT-4 leukemia.

For the compound `COc1ccc(S(=O)(=O)N(Cc2ccc3c(n2)C=CC(C)(C)O3)C2CCC2)cc1OC`, the growth is 3.8% (active) in the assay with HT29 colon; 8.75% (active) in the assay with SNB-19 CNS; 0.365% (active) in the assay on U251 CNS; -3.05% (active) with PC-3 prostate; -14.7% (active) in the assay with UACC-62 melanoma; -40.6% (active) in the assay on LOX IMVI melanoma. Moreover, the growth in the assay on SK-MEL-28 melanoma is -18.8% (active); in the assay with SK-MEL-2 melanoma, -37.5% (active); in the assay with EKVX NSCLC it was -22.5% (active); with SN12C renal it was 6.9% (active); with UO-31 renal, -10.2% (active); in the assay on TK-10 renal it was -8.7% (active). Further, the growth in the assay with ACHN renal was 13.4%; in the assay with CAKI-1 renal, -28.2% (active); in the assay with A498 renal, -25.4% (active); in the assay on CCRF-CEM leukemia it was -19% (active); in the assay on MOLT-4 leukemia, -14.3% (active); in the assay on SR leukemia, -40% (active).

Turning to `COC(=O)C1=Nc2ccc(F)cc2/C1=C/c1sc(=S)[nH]c1O`, the growth with HT29 colon was 8.16% (active); with SNB-19 CNS, 30.4%; in the assay with U251 CNS it was 8.56% (active); with SK-MEL-5 melanoma, -41% (active); in the assay on UACC-62 melanoma it was 53.6%; in the assay with LOX IMVI melanoma, 13%. Also, the growth in the assay on SK-MEL-28 melanoma was 59.4%; in the assay with SK-MEL-2 melanoma, 39.5%; with EKVX NSCLC, 36.8%; in the assay with SN12C renal, 27.3%; in the assay on UO-31 renal, 14.7%; with TK-10 renal, 56%. In addition, the growth in the assay on ACHN renal was 25.1%; in the assay on CAKI-1 renal, 20%; in the assay on A498 renal it was 25.7%; in the assay on CCRF-CEM leukemia, 11.9%; in the assay with MOLT-4 leukemia, 13.7%; in the assay on SR leukemia it was 22.3%.

As for `S=C1CCCC(=S)N1`, the growth is 103% in the assay with HT29 colon; 101% with U251 CNS; 103% in the assay with PC-3 prostate; 107% with SK-MEL-5 melanoma; 96% in the assay on UACC-62 melanoma; 96.8% with LOX IMVI melanoma. Besides, the growth in the assay with SK-MEL-28 melanoma was 106%; in the assay on SK-MEL-2 melanoma, 102%; in the assay with EKVX NSCLC it was 106%; in the assay on SN12C renal, 99.3%; with UO-31 renal it was 87.8%; in the assay on TK-10 renal it was 114%. In addition, the growth in the assay with A498 renal is 91.3%; with CCRF-CEM leukemia it was 105%; in the assay on MOLT-4 leukemia, 107%; in the assay with SR leukemia it was 114%.

For `O=c1oc2ccc(Cl)cc2c(=O)n1-c1ccc(Cl)cc1F`, the growth was -25.3% (active) with SNB-75 CNS; 18.4% with SNB-19 CNS; -4.3% (active) in the assay with U251 CNS; 2.03% (active) in the assay on PC-3 prostate; -87% (active) in the assay with SK-MEL-5 melanoma; -10.7% (active) in the assay on UACC-62 melanoma. In addition, the growth is 3.62% (active) in the assay with LOX IMVI melanoma; 0.566% (active) in the assay with SK-MEL-28 melanoma; -31% (active) with SK-MEL-2 melanoma; 9.78% (active) in the assay on EKVX NSCLC; 2.13% (active) with SN12C renal; 6.59% (active) in the assay on UO-31 renal. Moreover, the growth in the assay on TK-10 renal was 6.66% (active); in the assay with ACHN renal it was 4.37% (active); in the assay with CAKI-1 renal, -16.8% (active); in the assay with A498 renal, -71.7% (active); in the assay with CCRF-CEM leukemia, 5.21% (active); in the assay on MOLT-4 leukemia, -25.1% (active).

As to `COc1cc(/C=C2\Oc3cc(OCCCN4CCCC4)ccc3C2=O)cc(OC)c1`, the growth in the assay on HT29 colon was -42.4% (active); in the assay on SNB-19 CNS, 64.7%; in the assay on U251 CNS, 18.3%; with PC-3 prostate, 39.3%; in the assay with UACC-62 melanoma, 71.1%; with LOX IMVI melanoma, -78% (active). Further, the growth was 73.5% in the assay on SK-MEL-28 melanoma; 77.1% in the assay with EKVX NSCLC; 78.8% in the assay on SN12C renal; 53.4% in the assay on UO-31 renal; 101% with TK-10 renal; 58.6% in the assay on CAKI-1 renal. Also, the growth was -24.4% (active) in the assay with CCRF-CEM leukemia, -22.9% (active) in the assay on MOLT-4 leukemia and -49.3% (active) with SR leukemia.
